Reference: PubChem BioAssay AID1159606 (Sanford-Burnham Center for Chemical Genomics, 2016)
Out of some 360,000 compounds screened, about 7,300 (2%) were called active. The sample as a whole holds a higher share of actives than the screen did. A number with no mark means an inactive call. Rule as the data show it: active = inhibition above about 50%; inactive = the rest.

Assay: inhibitors of TWEAK-Fn14 signaling, primary screen, luciferase reporter cells, uHTS (AID 1159606)
Details: TWEAK-stimulated Fn14 reporter cells, luciferase luminescence, 8 h; at 10 µM; hits give high values

SMILES	inhibition
CC(=O)Nc1ccc(NC(=O)C(C)OC(=O)c2ccccc2C(=O)c2ccc(Cl)c([N+](=O)[O-])c2)cc1 (centres undefined)	95.7% (active)
O=C(Cc1ccccc1)NNC1CC(=O)N(c2ccc(Br)cc2)C1=O (centres undefined)	12.9%
CNS(=O)(=O)c1ccc(NC(=O)C2CC(=O)N(c3ccc(Cl)cc3)C2)cc1 (centres undefined)	14.4%
COc1ccc(C2=Nc3cc(C)ccc3OC2)cc1	27.9%
O=C(Nc1ccc(S(=O)(=O)N2CCCCCC2)cc1)c1c(F)cccc1F	2.17%
CC(=O)Nc1cccc(-c2cc(NC=O)c3ncc(-c4ccc(F)c(Cl)c4)n3c2)c1	82.2% (active)
COc1cc(/C=N/Nc2ccc(C)cc2)cc(Br)c1O	4.13%
COc1cc(OC)cc(C2=Cc3ccccc3C(CC(=O)c3ccco3)N2c2ccc(-c3cnc(OC)nc3)cc2)c1 (centres undefined)	16.7%
CC(=O)c1cccc(-c2cnc3c(NC=O)cc(-c4cccc(C(=O)N(C)C)c4)cn23)c1	6.56%
COc1ccc(OC)c(-c2csc(NC(=O)C3=NNC(=O)CC3)n2)c1	-2.91%
CCOC(=O)N1CCN(C(=O)C[C@@H]2C[C@@]3(C(=O)OC)CCCCC=C3N(CCC3=CCCCC3)C2=O)CC1	-5.06%
O=S(=O)(Cc1ccc(Cl)cc1Cl)c1ccc(Cl)cc1	12.1%
COc1ccc(CN2C(=O)C(CC(=O)NCCN3CCOCC3)CC(C(=O)N(C(C)C)C(C)C)=C2C)cc1 (centres undefined)	14.2%
CCOc1ccc(Br)cc1S(=O)(=O)N1CCC(C(=O)O)CC1	0.18%
S=C(Nc1ccccc1)Nc1ccc2ccccc2c1	0.33%
COC(=O)c1c(C)[nH]c(C(=O)/C=C/c2ccc(Cl)cc2)c1C	-23.7%
CCC(=O)Nc1nnc(S(=O)(=O)N2CCCc3ccccc32)s1	-3.9%
CCc1ccc(-n2c(SCc3cc(=O)n4cc(Br)ccc4n3)nc3[nH]ncc3c2=O)cc1	2.35%
O=C(CC1SC(N2CCCC2)=NC1=O)Nc1ccc(C(=O)NCCc2ccc(F)cc2)cc1 (centres undefined)	-8.62%
COC(=O)CCNc1ccc2c(c1)OCCO2	93.8% (active)
Cc1ccc(N/C=C/C(=O)c2ccccc2)cc1C	66.8% (active)
Cc1c(NC(=O)c2coc(=O)c(Br)c2)c(=O)n(-c2ccccc2)n1C	65.9% (active)
CC(C)Oc1ccc(CCc2n[nH]c(=S)n2Cc2ccccc2)cc1	-6.3%
COc1ccccc1CNC(=O)C1CCN(S(=O)(=O)c2ccc3c(c2)OCCO3)CC1	10.5%
